Potency data for 31 molecules are collected here from PubChem BioAssay AID2289 (National Center for Advancing Translational Sciences (NCATS), 2010).

Among all 340,000 compounds or so, about 3,300 (0.97%) were called active. Inconclusive results (about 9%) are left out. Calls come from the whole dose curve; as a rule, active = well fitted inhibition curve with a large enough effect; inconclusive = small, poorly fitted or top-dose-only effect, or effect the other way; inactive = flat fitted curve, though single readings scatter. This is one part of the list.
Potency is the fitted concentration of half-maximal effect.

This experiment is described as follows: qHTS Assay for Modulators of miRNAs and/or Inhibitors of miR-21. Note: nearly all actives have a fitted effect of over 55% in size. The following applies: HeLa miR-21-FLuc reporter, luciferase luminescence, 48 h; actives lower the signal. The gist of the method: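 Using DMEM plus 10% FBS, HeLa miR-21-FLuc cells are incubated with test compounds (final up to about 40uM) for 48 hours; firefly luciferase signal is then imaged following reagent-mediated lysis.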
For orientation: qHTS replaces the single test concentration by a dilution series.
Take `CC(/C=N/NC(=O)Cc1cccs1)=C\c1ccccc1`: the Potency is 6.56 µM (active). Then `COc1cccc2cc(-c3nc(-c4ccccc4F)no3)c(=O)oc12`, with 0.185 µM (active). As to `Fc1cc(Br)ccc1COc1ccc(-c2nnco2)cc1`, the Potency is 7.36 µM (active).

Consider `C#CCn1c(COc2ccccc2C)nc2ccccc21`, for which the Potency was 5.85 µM (active).

Consider `COc1cc(C)ccc1OCCCOc1ccccc1Br`, for which the Potency was 14.7 µM (active). Then `CCn1c(C)cc(/C=C2/SC(=O)N(C(C)C(=O)OC)C2=O)c1C` (stereo unspecified), with 2.07 µM (active); and `CCC(CC)c1nnc(NC(=O)c2ccc3c(c2)OCO3)s1`, with 7.36 µM (active); and `COc1ccc2cc3cc(C(=O)N4CCCC(C)C4)oc3nc2c1` (stereo unspecified), with 1.04 µM (active). To `Cc1cc(N(CCO)CCO)ccc1N=Nc1cc(F)ccc1F` belongs 9.27 µM (active). To `Cc1ccc(CNC(=O)Nc2ccccc2)c(C)c1` belongs 1.65 µM (active); to `CCC1CCCCN1CCCNC(=O)c1ccc2nc(N3CCC(C)CC3)sc2c1` (stereo unspecified), 0.0656 µM (active); to `O=C(Nc1ccccc1)c1cc(-c2ccccc2Cl)no1`, 7.36 µM (active). As to `Clc1ccccc1/C=C/c1nc(-c2cccnc2)no1`, the Potency is 0.656 µM (active).

Consider `CCCC(=O)Nc1ccc(NC(=O)C23CC4CC(CC(C4)C2)C3)cn1`, for which the Potency was 18.5 µM (active). As for `O=C1CCCC(O)=C1N=Nc1ccc2c(c1)OCO2`, the Potency was 14.7 µM (active).

`CCCOc1ccc(/C=N/Nc2ccc(C(=O)O)cc2)c(OCCC)c1`: the Potency was 16.5 µM (active). Regarding `Cc1ccc2c(c1)c1ncnc(N3CCOCC3)c1n2C`, the Potency is 13.1 µM (active). Then `COc1cc(Cl)cc(/C=C/c2ccc3ccccc3n2)c1OC(C)=O`, with 0.414 µM (active). To `NC(=O)c1cnn(-c2ccc3ccccc3c2)c1N` belongs 16.5 µM (active); to `O=C(NC1CCCC1)c1cc(-c2cccc(Cl)c2)on1`, 4.65 µM (active); to `Cc1ccc(COc2ccc(-c3nnco3)cc2)cc1`, 4.14 µM (active). To `O=C(CSc1nnc2ccc3ccccc3n12)c1ccc(F)cc1` belongs 9.27 µM (active); to `CCc1cc2c(=O)n(-c3ccccc3)cnc2s1`, 13.1 µM (active). `COc1ccc(-c2csc(NCc3ccco3)n2)cc1C`: the Potency is 5.85 µM (active). As to `CSc1nc(N)nc(SCC(=O)OC(C)C)c1C#N`, the Potency is 13.1 µM (active).

For `COc1ccc(C2=NN(S(C)(=O)=O)C(c3cccs3)C2)cc1` (stereo unspecified), the Potency was 2.61 µM (active). `Cc1ccccc1CSc1ccc(-c2ccc3c(c2)OCO3)nn1`: the Potency is 14.7 µM (active).

As for `Nc1c(C(=O)N/N=C/c2cccnc2)cnn1-c1ccccc1`, the Potency is 16.5 µM (active).

As to `COc1ccccc1NC(=O)C/C(C)=N/NC(=O)c1ccccn1`, the Potency was 1.85 µM (active).

For `CC(=O)c1sc(NCc2ccc(C)cc2)nc1C`, the Potency was 5.21 µM (active). Then `CC(=O)c1sc(N/N=C\c2ccc(Br)cc2)nc1C`, with 5.21 µM (active).
